Measured values: the supplement of paper PMC10723795
± gives the standard deviation of the averaged measurements.

Tests used:
[1] = system: DLD1; test: nucleolar normality score relative to DMSO (fraction of DMSO control); RPE1 is a non-cancer human cell line; higher = more normal nucleoli (less nucleolar stress)
Description: (§1)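 Selected screen hits were validated in hTERT lines (BJ5TA, CHON-002, RPE1) and cancer lines (DLD1, HCT116). Cells were immunostained for nucleolin and UBF and the nucleolar normality score was measured per field of view, with 4 fields per drug. Scores are normalized to each cell line's own DMSO control. Dose and time are not stated for this panel.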

[2] = system: HCT116; test: as above
Description: as §1

Row | Structure (SMILES) | nucleolar normality score [1] | nucleolar normality score [2]
1 | C=CCNC1=C2C[C@@H](C)C[C@H](OC)[C@H](O)[C@@H](C)/C=C(\C)[C@H](OC(N)=O)[C@@H](OC)/C=C\C=C(/C)C(=O)NC(=CC1=O)C2=O | 0.436 ± 0.052 | 0.462 ± 0.027
2 | CC(C)n1nc(-c2ccc3oc(N)nc3c2)c2c(N)ncnc21 [Sapanisertib] | 0.398 ± 0.035 | 0.549 ± 0.021
3 | CN(C)CCNC(=O)c1cccn2c(=O)c3cc4ccccc4cc3nc12 | 0.173 ± 0.037 | 0.202 ± 0.013
4 | CCc1cnn2c(NCc3ccc[n+]([O-])c3)cc(N3CCCC[C@H]3CCO)nc12 [Dinaciclib] | 0.442 ± 0.09 | 0.428 ± 0.052
5 | CN1CC[C@H](c2c(O)cc(O)c3c(=O)cc(-c4ccccc4Cl)oc23)[C@H](O)C1 [Flavopiridol] | 0.432 ± 0.076 | 0.452 ± 0.057
6 | COc1cccc2c1C(=O)c1c(O)c3c(c(O)c1C2=O)C[C@@](O)(C(=O)CO)C[C@@H]3O[C@H]1C[C@H](N)[C@H](O)[C@H](C)O1 [Doxorubicin] | 0.36 ± 0.056 | 0.253 ± 0.036
7 | CC(C)c1c2cc(-c3ccnc(NC4CCC(NC5CCOCC5)CC4)n3)ccc2nn1C (centres undefined) | 0.509 ± 0.046 | 0.507 ± 0.016
8 | Cc1cnc(CNC(=O)c2c(=O)c3ccc(N4CCCN(C)CC4)nc3n3c2sc2ccccc23)cn1 | 0.224 ± 0.045 | 0.404 ± 0.19
9 | COC[C@H](NC(=O)c1cnc(C)s1)C(=O)N[C@@H](COC)C(=O)N[C@@H](Cc1ccccc1)C(=O)[C@@]1(C)CO1 [Oprozomib] | 0.471 ± 0.054 | 0.658 ± 0.046
10 | CC(C)c1cc(C(=O)N2Cc3ccc(CN4CCN(C)CC4)cc3C2)c(O)cc1O [Onalespib] | 0.363 ± 0.023 | 0.434 ± 0.027
11 | Cc1nc(-c2cn3c(n2)-c2ccc(-c4cnn(C(C)(C)C(N)=O)c4)cc2OCC3)n(C(C)C)n1 [Taselisib] | 0.485 ± 0.067 | 0.588 ± 0.052
12 | CC(C)C[C@H](NC(=O)[C@H](CCc1ccccc1)NC(=O)CN1CCOCC1)C(=O)N[C@@H](Cc1ccccc1)C(=O)N[C@@H](CC(C)C)C(=O)[C@@]1(C)CO1 [Carfilzomib] | 0.436 ± 0.059 | 0.574 ± 0.063
